# Hits are enriched below; roughly 1.5% of the tested compounds scored in any of these assays.
# PI4K2A block: blocks human PI4K2A kinase activity; Q9BTU6; purified PI4K2A, ADP-Glo luminescence, 1 h; active compounds read low; activity change, negative = inhibition, % at 76.9 µM; actives 0.13% (n = 420,000); in the data active = activity change below about -50%; inconclusive = mostly about -30% to -49%;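 also: -100% = wells without enzyme as full effect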
#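 Compounds are screened against recombinant PI4K2A using PI as substrate and ATP, the latter dispensed at 300 microM. Reactions run one hour at ambient temperature before ADP-Glo detection; full inhibition defined by wells lacking enzyme.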
# Coupling enz: coupling enzyme interference in Giardia aldolase counter-screen; coupling enzyme system counterscreen, AmpLite Red fluorescence; actives 0.67% (n = 290,000); activity change, negative = inhibition, % at 58.2 µM, hits read low; in the data active = activity change below about -30%
#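 Compounds tested against the coupling enzymes alone at 57.5 uM final; readout was AmpLite Red fluorescence (525/598 nm) after 20 min at RT.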
# TrxR1 substrate: is turned over as a substrate by rat TrxR1. AID 588456. actives 0.01% (n = 390,000). Potency, µM (doses to about 114 µM), inactives show at the highest dose activity change, negative = substrate turnover. purified TrxR1 substrate turnover, NADPH consumption readout. O89049; also: potency is read from the fitted curve at half-maximal effect; nearly all actives have a fitted effect of over 50% in size
# Target sequence (O89049 whole entry, looked up): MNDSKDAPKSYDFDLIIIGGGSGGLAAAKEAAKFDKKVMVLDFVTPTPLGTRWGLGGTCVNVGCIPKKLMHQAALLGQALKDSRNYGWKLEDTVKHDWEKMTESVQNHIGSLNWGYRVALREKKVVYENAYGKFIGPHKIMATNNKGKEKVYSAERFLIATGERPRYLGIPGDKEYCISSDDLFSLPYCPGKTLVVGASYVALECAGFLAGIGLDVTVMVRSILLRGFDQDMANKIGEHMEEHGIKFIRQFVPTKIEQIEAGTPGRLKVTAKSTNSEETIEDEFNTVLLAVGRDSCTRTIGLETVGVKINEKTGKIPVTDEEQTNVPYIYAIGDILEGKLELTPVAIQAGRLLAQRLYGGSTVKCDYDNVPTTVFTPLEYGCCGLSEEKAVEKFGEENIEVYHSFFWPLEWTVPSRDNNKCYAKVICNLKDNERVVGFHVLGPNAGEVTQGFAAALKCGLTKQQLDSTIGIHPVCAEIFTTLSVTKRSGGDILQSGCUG
#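 Rat TrxR1, dispensed at 90 nM, was prereduced with 400 uM NADPH (final) for 5 min at ~22 deg C, then incubated with compound 15 min before 400 uM selenite. A first-read NADPH fluorescence drop versus no-compound background flagged substrates.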
# rTrxR1 inhibitor: blocks rat thioredoxin reductase 1; Potency, µM (doses to about 114 µM), inactives show at the top dose activity change, negative = inhibition, hits mostly inhibitors; actives 1% (n = 390,000); recombinant rTrxR1, NADPH fluorescence consumption, selenite substrate; also: potency is read from the fitted curve at half-maximal effect; nearly all actives have a fitted effect of over 65% in size
#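 Rat TrxR1 (90 nM in the dispensed reagent) was pre-reduced with 400 uM NADPH for 5 min at room temperature, then incubated with compound for 15 min. After 400 uM selenite was added, NADPH fluorescence (Ex 340/Em 450 nm) was followed for 8 min.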
# Giardia kill: kills Giardia lamblia | actives 0.15% (n = 340,000) | AID 540267 | Giardia lamblia trophozoite viability | activity change, % at 7.66 µM, hits read low; in the data active = activity change below about -80%; inconclusive = between about -30% and that limit;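 also: parasites exposed to compound for two days anaerobically before the ATP read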
#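 Each well holds 100 Giardia trophozoites and compound. After two days (48 hrs) at 37 deg C in anaerobic conditions, ATP is quantified by luminescence.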
# GALK inh: inhibitors of human galactokinase; P51570; Purified GALK, Kinase-Glo residual ATP luminescence; Potency, µM (highest dose often 57.5 µM), without a hit: at the highest dose activity change, negative = inhibition, hits mostly inhibitors; actives 0.007% (n = 270,000); also: potency is read from the fitted curve at half-maximal effect
#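 Compounds were pin-transferred into ATP buffer (35 uM final), then GALK plus galactose (5 nM, 100 uM final) was added. After 1 h at room temperature, Kinase-Glo Plus was added and luminescence read after 10 min.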
# Active calls of the source: *; u = inconclusive; x = no result given; [ ] = remark or other dose. Unless noted, calls follow the shape of the dose curve; as a rule, active = well fitted curve in the direction sought with a large enough effect; inconclusive = small, poorly fitted or top-dose-only effect, or another doubt; inactive = no such curve, though single readings can be large; an effect the other way counts as inactive or inconclusive. Unless noted, % is scaled to controls: 0 for no effect and ±100 for the full control effect.
SMILES,PI4K2A block,Coupling enz,TrxR1 substrate,rTrxR1 inhibitor,Giardia kill,GALK inh
O=C1/C(=N\S(=O)(=O)c2cccs2)C([n+]2ccccc2)=C([O-])c2ccccc21,1,-51*,-10%,19%,-7,3%
COc1ccc2c(c1)CCc1cc(C(=O)N3CCN(c4ccc(N5CCOCC5)nn4)CC3)sc1-2,0,-58*,70%,15%,-5,1%
CCOC(=O)C1CCCN(C(=O)c2ccc(-c3ccc([N+](=O)[O-])cc3)o2)C1 (centres undefined),-11,x,0%,10µM*,7,x
CCOc1ccc(NC(=O)c2oc3ccccc3c2NC(=O)c2c(F)cccc2F)cc1,-24,x,19%,56µM*,x,x
CC(=O)Nc1ccc(NS(=O)(=O)c2ccc(C)cc2)c([N+](=O)[O-])c1,-2,2,4%,16%[57.1 µM],-99*,2%
O=C(N/N=C/c1ccc(O)cc1)c1ccncc1,-1,3,2%[57.1 µM],2%[57.1 µM],16,0%
CC(C)c1ccc(NCCC(=O)c2cccs2)cc1,-4,2,-4%,2.8µM*,-5,1%
CCOc1ccccc1CNC(=O)c1ccc(Cn2c(=O)c3cccn3c3cccnc32)cc1,0,x,17%,67%,x,x
CSCC[C@H](NC(=O)[C@H](CC(C)C)N1CCC(NC(=O)[C@@H](NC(=O)[C@H](Cc2ccccc2)NC(=O)[C@H](CO)NC(=O)[C@H](CC(=O)O)NC(=O)[C@@H](N)CCCCN)C(C)C)C1=O)C(N)=O (some centres undefined),x,1,x,x,x,x
COCCNC(=O)CSc1nc2ccc(N3CCOCC3)cc2c(=O)n1CCc1ccccc1,1,-44*,13%,-23%,17,-1%
CC1=CC(=Nc2c(C)n(C)n(-c3ccccc3)c2=O)C=CC1=O,x,-46*,x,x,x,-1%
O=C(O)c1cc(Cl)c(Cl)cc1C(=O)N1CCCC1,2,2,8%,11%,-91*,-3%
COCCN(CCOC)Cc1c(O)ccc2c1O/C(=C\c1ccco1)C2=O,-8,-5,-26%,79µM*,-12,-2%
CC(=O)NC(=S)Nc1ccc(NC(=S)NC(=O)/C=C/c2ccco2)cc1,u,-1,-9%,-43%,12,x
O=C(Cn1c(=O)n(Cc2nc(-c3ccccc3)no2)c(=O)c2ccccc21)Nc1cccc(C(F)(F)F)c1,1,x,5%,31%,x,x
O=C(/C=C/c1ccco1)N(Cc1ccccc1F)C1CCS(=O)(=O)C1 (centres undefined),-8,0,-3%,28µM*,3,3%
O=C(O)c1cc(Nc2cc(Cl)c3nonc3c2[N+](=O)[O-])ccc1O,-59*,9,-21%,1.8µM*,-24,-2%
C=CC(C1=CC(=O)C(OC)=CC1=O)c1ccc(OC)cc1 (centres undefined),x,-40*,x,x,x,x
O=C(C#Cc1ccccc1)c1ccco1,-2,0,-1%,0.25µM*,3,-7%
COc1ccc(C(C)=O)cc1COC(=O)c1ccc(C)c(S(=O)(=O)N2CCOCC2)c1,-2,x,-2%,35µM*,-7,x
Cc1ccc(Nc2nc(N3CCOCC3)nc(N3CCOCC3)n2)cc1,2,-7,4%,12%,14,3%
CSc1cccc(NC(=O)N2CCN(S(=O)(=O)c3ccc4c(ccn4C)c3)CC2)c1,1,x,2%[57.1 µM],28%[57.1 µM],x,x
Cc1cnc2c(C)cccc2c1C,x,x,7%,8%,x,x
COc1cccc(NCc2nnc(SC(C(=O)N(C)C)c3ccccc3)n2C2CCCCC2)c1 (centres undefined),x,x,-1%,14%,x,x
c1ccc(-c2ccccc2OCCOCCN2CCOCC2)cc1,9,-51*,4%,17%,-3,-7%
CC(=O)N(CC(=O)N(C)C)c1ccccc1,-1,x,x,x,x,x
COc1ccc(/C=C/C(=O)NNc2cc(=O)n(C)c(=O)n2C)cc1OC,0,-31*,8%,4%,-20,-1%
